Source: PubChem BioAssay AID493131 (Broad Institute, 2011)
The campaign covered roughly 340,000 compounds. About 3,300 (0.97%) were called active. What follows is part of a selection rich in actives, with near analogues and random picks from the rest. A number with no mark means an inactive call.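 The calls were made as follows: active = mean activation above about 17%, with every replicate also reaching it (limit read from the data, passing the limit was not always enough); inconclusive = only one of the two conditions met; inactive = the rest.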

The molecules below were run against Protein FosB (Mus musculus) (UniProt P13346) (assay: enhancers of mouse delta FosB DNA binding – biochemical, fluorescence polarization, TAMRA-CDK5 oligo, single point, primary screen (AID 493131;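 also: fluorescence polarization rise as delta FosB binds a TAMRA Cdk5 AP-1 oligo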)). Conditions: purified delta FosB, at 25 µM, hits give high values, percent of positive-control signal above neutral wells.
Sequence of Protein FosB (Mus musculus) (P13346 whole entry, looked up): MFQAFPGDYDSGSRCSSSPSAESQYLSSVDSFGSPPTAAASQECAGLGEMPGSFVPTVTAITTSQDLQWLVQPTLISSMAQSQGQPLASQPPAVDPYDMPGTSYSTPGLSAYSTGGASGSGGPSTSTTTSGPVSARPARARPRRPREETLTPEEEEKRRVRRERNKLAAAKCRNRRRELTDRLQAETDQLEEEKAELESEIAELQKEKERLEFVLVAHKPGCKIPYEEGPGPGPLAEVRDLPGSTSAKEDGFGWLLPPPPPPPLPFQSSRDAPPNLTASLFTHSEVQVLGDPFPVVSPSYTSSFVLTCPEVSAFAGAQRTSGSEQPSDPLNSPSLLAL
`CCOc1ccccc1NC(=O)Cn1ncc2ccc([N+](=O)[O-])cc21` was tested, and the activation was -5.27%.
Work on `CC(C)c1cc(C(=O)N/N=C/C(Br)=C/c2ccccc2)n[nH]1` yielded an activation of -3.49%.
Molecule `COc1cccc(NC(=O)Cn2c3ccccc3c3nc4n(c(=O)c32)CCS4)c1` has an activation of 10.7%.
Work on `Cc1cc(=O)oc2cc(OC(C)C(=O)Nc3ccc(N4CCOCC4)cc3)ccc12` (stereo not drawn) yielded an activation of 14.2%.
`CS(=O)(=O)N1CCN=C1SCc1ccc(F)cc1` was tested, and the activation was 1.39%.
`Nc1nc(SCC(=O)Nc2cc(C(F)(F)F)ccc2Cl)[nH]c(=O)c1NC(=O)c1ccco1` was tested, and the activation was 48.3% (active).
With `Cc1cc(OCC(=O)N(C)c2c(N)n(Cc3ccccc3)c(=O)[nH]c2=O)c(C(C)C)cc1Cl` the activation was 30.7% (active).
With `COc1ccc(CNC(=O)c2nnn(CC(=O)Nc3cc(C)cc(C)c3)c2N)cc1` the activation was 48.3% (active).
With `COC(=O)c1ccc(CSc2ccc(S(=O)(=O)N3CCCCC3)cn2)cc1` the activation was 8.71%.
`O=C(N/N=C/c1ccc(OCc2ccccc2)cc1)c1ccc(O)cc1` was tested, and the activation was 19.7% (active).
`CC(C)C(NC(=O)c1cccc(S(=O)(=O)N2CCOCC2)c1)C(=O)NCCc1ccccn1` (stereo not drawn) showed an activation of -1.29%.
`Cn1ccnc1SCC(=O)Nc1ccc2c(c1)OCCO2` gave an activation of -4.18%.
`c1ccc(C2=Nc3cccc4cccc(c34)N2)cc1` was tested, and the activation was 28.1% (active).
For `O=C(COC(=O)c1cnccn1)Nc1cccc2ccccc12`, the activation was -2.31%.
`COC(=O)/C(=C\Nc1ccccc1)NC(=O)c1ccc(Cl)cc1Cl` showed an activation of 4.01%.
`Cc1noc(C)c1NC(=O)Nc1cccc2c1O[C@H](CN(C)C(=O)Nc1ccccc1)[C@@H](C)CN([C@H](C)CO)C2=O` gave an activation of 4.59%.
Work on `O=C(CCCn1c(=O)[nH]c2cc(Cl)ccc2c1=O)NCCN1CCN(c2ccccc2)CC1` yielded an activation of -5.22%.
For `CC(=O)Nc1sc2c(c1C(c1cccc(F)c1)N1CCN(CCO)CC1)CCCC2` (stereo not drawn), the activation was -12.2%.
For `CC(=O)Nc1ccc(S(=O)(=O)NCC(=O)OCc2cc(=O)oc3ccc4ccccc4c23)cc1`, the activation was 38.6% (active).
`C=CCNC(=O)c1ccc2c3n(nc2c1)-c1ccc(C)cc1CO3` gave an activation of -4.63%.
For `Cc1cccc(C)c1NC(=O)c1ccc(CN2CCc3ccccc3C2)cc1`, the activation was 5.39%.
For `Cc1[nH]c2c(C(=O)N3CCCC(CCC(=O)NCc4ccccc4F)C3)cccc2c1C` (stereo not drawn), the activation was -10%.
With `O=C(Nc1ccccc1)C1CC(=O)n2c(nc3ccccc32)N1` (stereo not drawn) the activation was 12%.
`CCc1ccccc1NC(=O)CN(C)C(=O)c1cc(C2CC2)nn1-c1ccccc1` gave an activation of -9.06%.
With `CCOC(=O)C1=C(O)/C(=C/c2ccc(OCC(=O)Nc3ccc(C)cc3)cc2)N=C1C` the activation was 30.5% (active).
In the case of `O=C(CN1CCN(S(=O)(=O)/C=C/c2ccccc2)CC1)NC(=O)NCc1ccco1`, the activation is reported as -9.92%.
Work on `COc1ccc2c(c1)c(C(=O)N/N=C/c1cccs1)c(C)n2C` yielded an activation of -3.67%.
`COC(=O)C1=C(C)N(c2ccc(C)cc2)/C(=C/c2ccc(O)cc2)C1=O` was tested, and the activation was -7.3%.
Work on `CC(NS(=O)(=O)c1ccc(Cl)cc1)C(=O)Nc1ccc2c(c1)OCCO2` (stereo not drawn) yielded an activation of 1.9%.
In the case of `COCCOC(=O)C1=C(C)Nc2nc(C)nn2C1c1ccccc1` (stereo not drawn), the activation is reported as -7.61%.
`COc1cccc(-c2cc3nc4c(c(N5CCC6(CC5)OCCO6)n3n2)CCCC4)c1` was tested, and the activation was -1.84%.
For `O=C1c2ccncc2C(=O)N1C1CCCCC1`, the activation was -3.57%.
With `COc1ccc(NS(=O)(=O)c2ccc(NC(=O)c3ccc(N(C)S(C)(=O)=O)cc3)cc2)cc1` the activation was 43.3% (active).
With `CC1(C)CC2CC(C)(CN2c2ncnc3ccc(Br)cc23)C1` (stereo not drawn) the activation was -14.7%.
`Brc1ccccc1C1Nc2cccc3cccc(c23)N1` gave an activation of -8.49%.
In the case of `COc1ccccc1C(=O)NCC(=O)OCC(=O)Nc1nnc(-c2ccccc2)o1`, the activation is reported as 0.87%.
Molecule `CC1(C)CC(=O)c2c(n(S(=O)(=O)c3ccccc3)c3ccc(NS(=O)(=O)c4ccccc4)cc23)C1` has an activation of -1.95%.
`Cc1nn(CC(=O)Nc2ccc(F)cc2)c(=O)c2ccccc12` showed an activation of 0.886%.
For `O=C(COc1ccccc1)Nc1ccc(F)cc1`, the activation was -2.09%.
In the case of `N#Cc1ccccc1S(=O)(=O)N1CCN(C(=O)c2cc(-c3ccccc3)nn2-c2ccccc2)CC1`, the activation is reported as 1.25%.
In the case of `COc1ccc(C)cc1NC(=O)C(OC(=O)c1cccc(S(=O)(=O)N(C)c2ccccc2)c1)c1ccccc1` (stereo not drawn), the activation is reported as -8.39%.
With `O=C(Cn1cnc2c(nnn2Cc2ccc(F)cc2)c1=O)NCc1ccc2c(c1)OCO2` the activation was 17.6% (active).
`CC(=O)N1CCN(CC(c2ccccc2)c2ccccc2)CC1` was tested, and the activation was 1.45%.
`CCOc1ccc2nc(NC(=O)c3cc([N+](=O)[O-])ccc3N3CCOCC3)sc2c1` was tested, and the activation was 26.6% (active).
`CCC(C)NC(=O)c1ccc(NC(=O)CC2SC(N3CCCCC3)=NC2=O)cc1` (stereo not drawn) gave an activation of -9.42%.
`CC(=O)N1CSCC1C(=O)O` (stereo not drawn) showed an activation of 0.385%.
`CCOc1ccc(OCC(=O)Nc2c3c(nn2C(C)(C)C)CS(=O)(=O)C3)cc1` gave an activation of -1.81%.
`Fc1ccc(-c2ccc(CNCc3ccccn3)o2)cc1Cl` showed an activation of -10.2%.
For `CCOc1ccc2nc(N(CCN(C)C)C(=O)c3ccc4ccccc4c3)sc2c1`, the activation was 18.5% (active).
`COc1cc(-c2nnn(CC(=O)NCc3ccccc3)n2)cc(OC)c1OC` showed an activation of -0.135%.
Work on `Nc1cc(=O)n(Cc2ccccc2)c(=O)n1Cc1ccccc1` yielded an activation of -1.18%.
`COc1ccc(NC(=O)c2ccc(C#CC(C)(C)O)cc2)cc1` gave an activation of -5.48%.
Molecule `COc1ccc2c(CC(=O)Nc3nnc(C4CC4)s3)coc2c1` has an activation of -0.902%.
In the case of `CNC(=O)C1CC(=O)N(c2ccc(OCC(=O)Nc3ccccc3C)cc2)C1` (stereo not drawn), the activation is reported as 5.55%.
In the case of `Cn1nnc(NC(=S)NC(=O)c2ccccc2)n1`, the activation is reported as -9.58%.
With `Cc1sc2nc(CSCC(=O)Nc3c(Cl)cccc3Cl)[nH]c(=O)c2c1C` the activation was 32.5% (active).
`O=C1c2cccc3cccc(c23)C(=O)N1CCCCCc1n[nH]c(=S)o1` was tested, and the activation was -2.23%.
`O=C(Nc1ccc(S(=O)(=O)N2CCc3ccccc3C2)cc1)c1ccccc1` was tested, and the activation was 25.5% (active).
With `Cc1cccc(Nc2nc(NCCO)nc(N3CCCC3)n2)c1` the activation was 2.75%.
`Cc1ccc(NC(=O)Nc2ccccc2)c(Br)c1` was tested, and the activation was -6.25%.
For `COc1ccc(C(=O)Nc2cc(C)c(NC(=O)c3ccccc3OC)cn2)cc1`, the activation was -13.9%.
With `CCOC(=O)CCC(NC(=O)c1ccc(CNc2nc3cc(C(F)(F)F)ccc3nc2C(=O)OCC)cc1)C(=O)OCC` (stereo not drawn) the activation was -4.97%.
`CCCOCC(O)CC(CC)C(=O)NNC(=S)Nc1ccccc1` (stereo not drawn) gave an activation of -0.789%.
For `COc1cc(-c2nnc(Cn3cc(C(F)(F)F)ccc3=O)o2)cc(OC)c1OC`, the activation was -9.47%.
For `COc1cccc(CNC(=O)c2nnn(CC(=O)Nc3cc(C)ccc3C)c2N)c1`, the activation was 52.8% (active).
`COc1ccc(S(=O)(=O)N(C)CC(=O)Nc2ccc3c(c2)OCCO3)cc1OC` showed an activation of -3.7%.
For `CCOC(=O)C1=C(COC(=O)[C@H](C)NS(=O)(=O)c2ccccc2F)NC(=O)NC1C` (stereo partly drawn), the activation was -4.67%.
`COc1ccc(C(=O)N(C)Cc2ccc(OC)c(OC)c2OC)cc1S(=O)(=O)N1CCOCC1` gave an activation of -8.82%.
For `Cc1ccc(-c2cnc(NC(=O)CCC(=O)N(C)Cc3ccccc3)n2C)cc1`, the activation was -2.74%.
Work on `Cc1cccc(C)c1NC(=O)C1(C)c2cccc[n+]2CC(=O)N1Cc1cccs1` (stereo not drawn) yielded an activation of -6.06%.
`COc1ccc(-c2cc3nc(C)c(CCC(=O)NC(C)CCc4ccco4)c(C)n3n2)c(OC)c1` (stereo not drawn) gave an activation of -2.13%.
Work on `CCOc1ccccc1-n1c(SCC(=O)NCc2ccco2)nnc1-c1ccncc1` yielded an activation of -2.73%.
For `O=C(Nc1ccc2ccccc2c1)/C(=C\c1ccc2c(c1)OCO2)NC(=O)c1ccco1`, the activation was 5.94%.
With `O=C(Cc1csc(Nc2nc(=S)[nH]c3ccccc23)n1)NCCCN1CCN(c2cccc(Cl)c2)CC1` the activation was 34.1% (active).
With `CN(Cc1cccs1)C(=O)Cc1c[nH]c2ccccc12` the activation was 0.954%.
In the case of `O=[N+]([O-])c1cc2ccccc2nc1-c1ccccc1`, the activation is reported as -4.74%.
For `Nc1nc(NCCCN2CCOCC2)nc(Nc2ccccc2)c1[N+](=O)[O-]`, the activation was 4.67%.
With `O=C(Cn1nnc(-c2ccccc2)n1)NCc1ccc2c(c1)OCO2` the activation was 22.6% (active).
Molecule `CCCCC(NS(=O)(=O)c1ccc(C)cc1)C(=O)Oc1ccc2c3c(c(=O)oc2c1)CCC3` (stereo not drawn) has an activation of -11.5%.
`COc1ccc(C2CC(=O)Nc3sc(=N)c4c(N)c(C#N)c(N)nc4c32)cc1OC` (stereo not drawn) gave an activation of 2.35%.
With `CC(Sc1nnnn1C1CCCCC1)C(=O)O` (stereo not drawn) the activation was 1.4%.
In the case of `Cc1sc2nc(COC(=O)C(NC(=O)c3ccc(Cl)cc3Cl)C(C)C)[nH]c(=O)c2c1C` (stereo not drawn), the activation is reported as -6.82%.
With `O=C(Nc1ccc2cn[nH]c2c1)c1ccc(S(=O)(=O)N2CCOCC2)cc1` the activation was -7.23%.
`O=C1CCNCCN1[C@H](CO)Cc1ccccc1` gave an activation of -2.28%.
`Cn1c(=O)n(C)c2cc(/C=N/NC(=O)c3cccc(Br)c3)ccc21` was tested, and the activation was 10.7%.
`Cc1csc(CN(C)C(=O)CC2C(=O)NCCN2CC(C)(C)C)n1` (stereo not drawn) gave an activation of -10.6%.
Work on `CCOC(=O)N1CCN(S(=O)(=O)c2ccc(-n3cnnn3)cc2)CC1` yielded an activation of -6.35%.
`O=C(Nc1c[nH]c(=O)[nH]c1=O)OCc1ccccc1` was tested, and the activation was 1.77%.
In the case of `CC(=O)Nc1ccc(NC(=O)C(NS(=O)(=O)c2ccc3c(c2)OCCO3)C(C)C)cc1` (stereo not drawn), the activation is reported as 36.7% (active).
For `CSc1ncccc1C(=O)Nc1ccc2c(c1)OCO2`, the activation was -5.35%.
`COC(=O)c1cc(NC(=O)CN2CCN(C(C)=O)CC2)cc(C(=O)OC)c1` was tested, and the activation was 2.81%.
`COc1ccc(C(=O)n2nc(-c3ccc(Cl)cc3)nc2N)cc1OC` was tested, and the activation was 30.9% (active).
For `CC[C@@H](C)[C@@H]1CN([C@@H](C)CN2CCC[C@H]2CN2C(N)=NC[C@H]2C(C)C)C(=N)N1CCc1ccc(Cl)c(Cl)c1`, the activation was 23.1% (active).
